Experimental data reported in the supplement of paper PMC10849652.
The full data set covers some 8,800 targets. This sample favours those with a hit. About 0.5% of all pairs of compound and target were hits.

Assays:
Assay in all cases: log2 fold change, soluble protein after heating vs DMSO (PISA); higher = thermal stabilisation; K562 lysate, 10 uM; active = over 0.2 and 3.5 SD of the protein, either way, in both replicates (recomputed)
erlotinib = compound: C#Cc1cccc(Nc2ncnc3cc(OCCOC)c(OCCOC)cc23)c1 [erlotinib]
How it was run: (§1)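 Values give the log-two fold change in thermal stability against solvent controls, from duplicates. Crude K562 extract at 1 mg/mL protein, made by dounce homogenisation in PBS pH 7.4 with 1 mM MgCl2, was treated with 10 μM compound for 30 min. After 3 min heating across 48°C-58°C, aliquots were pooled, adjusted to 0.5% NP-40 at 4°C and centrifuged at 21,000xg for 90 min. The supernatant was measured by TMTpro 16plex LC-MS/MS with channel sums equalised.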

[1] = compound: C/C(=N\NC(=O)C1=CC(=CC=C1)S(=O)(=O)N2CCOCC2)/C3=C(C=CC(=C3)Cl)O
How it was run: as §1

[2] = compound: C1=CC(=CC=C1C2=NC3=C(N2)C=C(C=C3)C(=O)N)OC4=CC=C(C=C4)Cl
How it was run: as §1

[3] = compound: C1=CC2=C(C=CC(=C2)/C=C\3/C(=O)NC(=NCC4=CC=CS4)S3)N=C1
How it was run: as §1

[4] = compound: C1=CC2=NC=CN=C2C=C1/C=C/3\C(=O)NC(=O)S3
How it was run: as §1

[5] = compound: C1=CC=C(C=C1)C2=NC(=C(N2)C3=CC=NC=C3)C4=CC(=C(C=C4)Cl)O
How it was run: as §1

[6] = compound: C1=CC=C2C(=C1)C3=NNC4=CC=CC(=C43)C2=O
How it was run: as §1

[7] = compound: C1CCN(C1)C(=O)NC2=CC=CC(=C2)NC3=NC=C(C(=N3)NCCC4=CN=CN4)Br
How it was run: as §1

[8] = compound: C1CN(CCC1(CC2=CC=C(C=C2)Cl)N)C3=NC=NC4=C3C=CN4
How it was run: as §1

IRAK-1-4 Inhibitor I = compound: C1COCCN1CCN2C3=CC=CC=C3N=C2NC(=O)C4=CC(=CC=C4)[N+](=O)[O-] [IRAK-1-4 Inhibitor I]
How it was run: as §1

Measured: log2 fold change

SMC4 (UniProt Q9NTJ3)
inactive: erlotinib -0.006 | [1] -0.018 | [2] -0.007 | [3] 0 | [4] -0.026 | [5] 0 | [6] -0.046 | [7] -0.015 | [8] -0.014 | IRAK-1-4 Inhibitor I -0.009

STOML2 (UniProt Q9UJZ1)
inactive: erlotinib -0.021 | [1] 0.018 | [2] 0.04 | [3] -0.049 | [4] 0.037 | [5] 0.012 | [6] -0.063 | [7] 0.023 | [8] 0.027 | IRAK-1-4 Inhibitor I 0.036

SF3B6 (UniProt Q9Y3B4)
Sequence of UniProt Q9Y3B4 (Q9Y3B4 whole entry, looked up): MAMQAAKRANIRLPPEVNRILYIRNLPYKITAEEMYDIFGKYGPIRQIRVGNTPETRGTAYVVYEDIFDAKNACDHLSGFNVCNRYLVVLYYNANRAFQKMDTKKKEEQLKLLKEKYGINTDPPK
inactive: erlotinib 0.011 | [1] 0.047 | [2] 0 | [3] 0.001 | [4] 0.043 | [5] 0.034 | [6] 0.044 | [7] 0.004 | [8] -0.034 | IRAK-1-4 Inhibitor I -0.024

SSNA1 (UniProt O43805)
Sequence of UniProt O43805 (O43805 whole entry, looked up): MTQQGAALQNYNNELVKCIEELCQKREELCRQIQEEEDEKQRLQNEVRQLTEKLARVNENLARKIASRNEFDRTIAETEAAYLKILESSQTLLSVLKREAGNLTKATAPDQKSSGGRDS
inactive: erlotinib -0.004 | [1] -0.04 | [2] -0.013 | [3] 0.07 | [4] -0.036 | [5] 0.04 | [6] -0.03 | [7] -0.002 | [8] 0.066 | IRAK-1-4 Inhibitor I 0.018

TAF9 (UniProt Q16594)
Sequence of UniProt Q16594 (Q16594 whole entry, looked up): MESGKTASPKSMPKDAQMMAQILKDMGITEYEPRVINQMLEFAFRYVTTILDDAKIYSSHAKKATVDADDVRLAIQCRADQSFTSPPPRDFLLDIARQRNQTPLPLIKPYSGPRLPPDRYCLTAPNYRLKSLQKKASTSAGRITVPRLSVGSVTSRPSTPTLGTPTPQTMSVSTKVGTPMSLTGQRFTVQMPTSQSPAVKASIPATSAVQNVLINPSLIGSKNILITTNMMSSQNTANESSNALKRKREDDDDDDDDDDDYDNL
inactive: erlotinib 0.022 | [1] 0.009 | [2] 0.081 | [3] 0.056 | [4] 0.002 | [5] 0.013 | [6] -0.052 | [7] -0.08 | [8] 0.084 | IRAK-1-4 Inhibitor I 0.032

STAT2 (UniProt P52630)
Sequence of UniProt P52630 (P52630 whole entry, looked up): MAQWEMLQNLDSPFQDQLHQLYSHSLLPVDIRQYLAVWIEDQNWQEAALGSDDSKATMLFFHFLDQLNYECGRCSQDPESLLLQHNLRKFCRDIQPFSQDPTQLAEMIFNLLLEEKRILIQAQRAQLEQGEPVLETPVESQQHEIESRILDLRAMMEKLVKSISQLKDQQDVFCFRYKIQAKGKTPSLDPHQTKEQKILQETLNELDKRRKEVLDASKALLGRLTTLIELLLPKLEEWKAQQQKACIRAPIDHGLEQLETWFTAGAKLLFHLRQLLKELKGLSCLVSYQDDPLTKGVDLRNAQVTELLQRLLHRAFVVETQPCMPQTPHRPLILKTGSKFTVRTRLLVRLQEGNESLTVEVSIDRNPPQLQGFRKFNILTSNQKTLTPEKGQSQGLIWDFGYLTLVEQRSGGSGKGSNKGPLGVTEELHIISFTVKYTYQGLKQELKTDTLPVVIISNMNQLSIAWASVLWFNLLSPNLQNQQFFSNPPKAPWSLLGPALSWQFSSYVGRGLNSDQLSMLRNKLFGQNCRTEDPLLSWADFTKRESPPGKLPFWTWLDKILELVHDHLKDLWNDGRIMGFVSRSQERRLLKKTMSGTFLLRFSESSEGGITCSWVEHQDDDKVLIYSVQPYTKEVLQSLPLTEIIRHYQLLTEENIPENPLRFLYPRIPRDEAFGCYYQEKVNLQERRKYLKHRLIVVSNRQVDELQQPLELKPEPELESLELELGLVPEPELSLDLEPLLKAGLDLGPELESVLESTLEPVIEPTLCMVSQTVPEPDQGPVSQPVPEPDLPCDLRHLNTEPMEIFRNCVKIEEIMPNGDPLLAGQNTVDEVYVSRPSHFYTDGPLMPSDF
inactive: erlotinib -0.009 | [1] 0.033 | [2] -0.102 | [3] -0.01 | [4] 0.034 | [5] 0.003 | [6] -0.032 | [7] 0.002 | [8] 0.018 | IRAK-1-4 Inhibitor I -0.018

SYNRG (UniProt Q9UMZ2)
inactive: erlotinib 0.029 | [1] -0.037 | [2] 0.078 | [3] 0.015 | [4] -0.012 | [5] -0.019 | [6] -0.01 | [7] -0.004 | [8] 0.021 | IRAK-1-4 Inhibitor I 0.016

SSB (UniProt P05455)
inactive: erlotinib -0.008 | [1] 0.007 | [2] -0.014 | [3] -0.025 | [4] -0.009 | [5] 0.001 | [6] -0.015 | [7] 0.013 | [8] 0.002 | IRAK-1-4 Inhibitor I -0.011

STAU1 (UniProt O95793)
inactive: erlotinib 0.02 | [1] -0.001 | [2] -0.032 | [3] 0.002 | [4] -0.016 | [5] -0.08 | [6] -0.007 | [7] -0.018 | [8] -0.003 | IRAK-1-4 Inhibitor I 0.055

SLC30A9 (UniProt Q6PML9)
Sequence of UniProt Q6PML9 (Q6PML9 whole entry, looked up): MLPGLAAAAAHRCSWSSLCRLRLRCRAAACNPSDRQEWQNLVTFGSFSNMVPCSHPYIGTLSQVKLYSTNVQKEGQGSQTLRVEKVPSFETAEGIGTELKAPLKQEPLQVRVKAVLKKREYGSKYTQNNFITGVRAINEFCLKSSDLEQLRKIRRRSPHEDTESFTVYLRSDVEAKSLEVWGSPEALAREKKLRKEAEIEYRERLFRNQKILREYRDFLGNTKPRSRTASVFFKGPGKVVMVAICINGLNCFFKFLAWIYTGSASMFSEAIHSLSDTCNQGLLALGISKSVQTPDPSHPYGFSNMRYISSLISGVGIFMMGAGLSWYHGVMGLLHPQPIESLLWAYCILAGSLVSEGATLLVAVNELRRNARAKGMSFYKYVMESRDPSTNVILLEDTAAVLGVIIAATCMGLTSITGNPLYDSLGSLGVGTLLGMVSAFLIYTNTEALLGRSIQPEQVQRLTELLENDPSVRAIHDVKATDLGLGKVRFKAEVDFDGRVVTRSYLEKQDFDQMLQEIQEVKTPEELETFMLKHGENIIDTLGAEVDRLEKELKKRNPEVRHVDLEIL
inactive: erlotinib -0.023 | [1] 0.039 | [2] -0.17 | [3] -0.079 | [4] 0.017 | [5] -0.012 | [6] -0.023 | [7] -0.056 | [8] 0.1 | IRAK-1-4 Inhibitor I -0.005

SRGN (UniProt P10124)
inactive: erlotinib -0.034 | [1] 0.023 | [2] 0.051 | [3] -0.019 | [4] 0.05 | [5] 0.051 | [6] -0.069 | [7] 0.065 | [8] -0.139 | IRAK-1-4 Inhibitor I 0.013

SH3BP5L (UniProt Q7L8J4)
inactive: erlotinib 0.001 | [1] -0.156 | [2] 0.004 | [3] -0.058 | [4] -0.032 | [5] 0.003 | [6] 0.065 | [7] -0.019 | [8] 0 | IRAK-1-4 Inhibitor I 0

SLC38A10 (UniProt Q9HBR0)
inactive: erlotinib 0.007 | [1] -0.128 | [2] -0.006 | [3] -0.065 | [4] -0.009 | [5] 0.02 | [6] -0.127 | [7] 0 | [8] 0.016 | IRAK-1-4 Inhibitor I 0.047

SPNS1 (UniProt Q9H2V7)
inactive: erlotinib 0.015 | [1] -0.043 | [2] -0.02 | [3] 0.043 | [4] -0.031 | [5] 0.029 | [6] -0.063 | [7] 0 | [8] 0.044 | IRAK-1-4 Inhibitor I 0.032

SLC26A6 (UniProt Q9BXS9)
Sequence of UniProt Q9BXS9 (Q9BXS9 whole entry, looked up): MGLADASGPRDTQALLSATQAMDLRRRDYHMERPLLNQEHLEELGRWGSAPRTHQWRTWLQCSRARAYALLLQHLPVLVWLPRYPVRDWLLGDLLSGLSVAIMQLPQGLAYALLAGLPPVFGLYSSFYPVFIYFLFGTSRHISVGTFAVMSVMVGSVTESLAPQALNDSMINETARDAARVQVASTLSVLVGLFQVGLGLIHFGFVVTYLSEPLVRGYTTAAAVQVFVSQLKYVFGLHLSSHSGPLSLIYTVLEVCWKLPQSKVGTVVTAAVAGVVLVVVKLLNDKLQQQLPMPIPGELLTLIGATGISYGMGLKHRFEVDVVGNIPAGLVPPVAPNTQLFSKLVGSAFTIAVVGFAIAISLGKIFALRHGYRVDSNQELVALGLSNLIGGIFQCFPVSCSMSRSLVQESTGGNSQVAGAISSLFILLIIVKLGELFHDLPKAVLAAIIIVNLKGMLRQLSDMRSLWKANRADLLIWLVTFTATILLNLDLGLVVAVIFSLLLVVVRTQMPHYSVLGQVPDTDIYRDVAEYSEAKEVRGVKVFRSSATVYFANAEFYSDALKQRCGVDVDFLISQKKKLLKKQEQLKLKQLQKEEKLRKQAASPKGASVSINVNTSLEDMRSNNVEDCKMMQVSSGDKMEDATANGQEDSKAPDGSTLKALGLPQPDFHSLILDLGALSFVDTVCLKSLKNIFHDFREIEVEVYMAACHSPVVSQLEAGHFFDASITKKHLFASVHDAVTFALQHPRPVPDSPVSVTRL
inactive: erlotinib -0.04 | [1] -0.117 | [2] 0.024 | [3] -0.018 | [4] -0.044 | [5] 0.032 | [6] -0.114 | [7] -0.13 | [8] 0.087 | IRAK-1-4 Inhibitor I -0.062

SH3GL1 (UniProt Q99961)
Sequence of UniProt Q99961 (Q99961 whole entry, looked up): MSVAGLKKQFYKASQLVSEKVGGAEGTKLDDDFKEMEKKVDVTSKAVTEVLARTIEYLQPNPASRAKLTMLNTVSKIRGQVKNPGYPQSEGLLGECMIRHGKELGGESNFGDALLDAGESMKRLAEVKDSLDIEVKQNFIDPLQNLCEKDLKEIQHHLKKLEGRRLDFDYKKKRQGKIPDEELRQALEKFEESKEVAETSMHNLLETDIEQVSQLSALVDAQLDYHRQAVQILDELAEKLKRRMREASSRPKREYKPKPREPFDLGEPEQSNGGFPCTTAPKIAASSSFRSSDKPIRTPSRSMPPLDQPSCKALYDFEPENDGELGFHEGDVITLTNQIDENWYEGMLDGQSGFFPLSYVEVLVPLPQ
inactive: erlotinib -0.009 | [1] 0.016 | [2] -0.022 | [3] -0.004 | [4] -0.008 | [5] 0.001 | [6] -0.003 | [7] -0.027 | [8] 0.006 | IRAK-1-4 Inhibitor I -0.017

SUZ12 (UniProt Q15022)
inactive: erlotinib 0.024 | [1] -0.077 | [2] -0.018 | [3] 0.007 | [4] 0.004 | [5] 0.034 | [6] -0.079 | [7] -0.038 | [8] -0.021 | IRAK-1-4 Inhibitor I 0.02

SULT1A1 (UniProt P50225)
Sequence of UniProt P50225 (P50225 whole entry, looked up): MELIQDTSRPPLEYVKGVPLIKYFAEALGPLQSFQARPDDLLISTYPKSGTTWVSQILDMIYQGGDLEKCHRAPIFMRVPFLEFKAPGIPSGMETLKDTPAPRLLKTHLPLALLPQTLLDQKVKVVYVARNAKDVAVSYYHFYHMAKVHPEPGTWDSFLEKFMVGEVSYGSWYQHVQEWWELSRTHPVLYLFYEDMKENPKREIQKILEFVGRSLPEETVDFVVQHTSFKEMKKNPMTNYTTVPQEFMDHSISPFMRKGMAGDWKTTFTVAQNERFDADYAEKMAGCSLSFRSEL
inactive: erlotinib -0.045 | [1] 0.08 | [2] -0.014 | [3] 0.069 | [4] 0.048 | [5] -0.011 | [6] -0.061 | [7] -0.026 | [8] 0.018 | IRAK-1-4 Inhibitor I -0.04

SMIM8 (UniProt Q96KF7)
Sequence of UniProt Q96KF7 (Q96KF7 whole entry, looked up): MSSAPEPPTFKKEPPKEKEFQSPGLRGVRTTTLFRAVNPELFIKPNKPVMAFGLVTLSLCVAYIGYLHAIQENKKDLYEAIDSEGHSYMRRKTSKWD
inactive: erlotinib -0.057 | [1] 0.005 | [2] 0.028 | [3] 0.004 | [4] -0.004 | [5] -0.137 | [6] 0.028 | [7] 0.026 | [8] 0 | IRAK-1-4 Inhibitor I 0.058

SSBP3 (UniProt Q9BWW4)
inactive: erlotinib 0.038 | [1] -0.09 | [2] 0.004 | [3] 0.026 | [4] 0.129 | [5] -0.048 | [6] 0.018 | [7] -0.054 | [8] 0.013 | IRAK-1-4 Inhibitor I 0.041

SNCA (UniProt P37840)
inactive: erlotinib -0.265 | [1] -0.037 | [2] 0.098 | [3] 0.025 | [4] -0.147 | [5] -0.02 | [6] 0.044 | [7] -0.056 | [8] -0.085 | IRAK-1-4 Inhibitor I 0.019

SNW1 (UniProt Q13573)
Sequence of UniProt Q13573 (Q13573 whole entry, looked up): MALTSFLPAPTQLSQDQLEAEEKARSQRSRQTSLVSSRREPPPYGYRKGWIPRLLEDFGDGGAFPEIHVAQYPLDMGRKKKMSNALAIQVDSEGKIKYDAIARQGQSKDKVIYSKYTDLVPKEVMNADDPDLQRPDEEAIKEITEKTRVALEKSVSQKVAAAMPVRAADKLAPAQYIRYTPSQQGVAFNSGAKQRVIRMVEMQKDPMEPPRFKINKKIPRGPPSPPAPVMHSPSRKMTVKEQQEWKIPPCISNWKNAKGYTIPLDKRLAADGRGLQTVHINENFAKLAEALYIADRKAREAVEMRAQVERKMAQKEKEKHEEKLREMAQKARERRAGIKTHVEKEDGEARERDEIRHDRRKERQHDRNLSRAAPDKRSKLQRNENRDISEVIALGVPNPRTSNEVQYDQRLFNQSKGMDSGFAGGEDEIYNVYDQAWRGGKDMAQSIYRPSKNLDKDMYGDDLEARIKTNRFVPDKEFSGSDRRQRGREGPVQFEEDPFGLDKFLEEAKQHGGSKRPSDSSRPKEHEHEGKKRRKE
inactive: erlotinib -0.038 | [1] -0.017 | [2] 0.026 | [3] -0.018 | [4] -0.033 | [5] -0.006 | [6] -0.004 | [7] 0.022 | [8] -0.021 | IRAK-1-4 Inhibitor I 0

SLC25A17 (UniProt O43808)
inactive: erlotinib 0.035 | [1] 0.057 | [2] 0.061 | [3] 0.014 | [4] -0.015 | [5] 0.012 | [6] -0.021 | [7] 0.012 | [8] 0.03 | IRAK-1-4 Inhibitor I 0.056

SH3GL3 isoform 3 (UniProt Q99963)
Sequence of UniProt Q99963 (Q99963 whole entry, looked up): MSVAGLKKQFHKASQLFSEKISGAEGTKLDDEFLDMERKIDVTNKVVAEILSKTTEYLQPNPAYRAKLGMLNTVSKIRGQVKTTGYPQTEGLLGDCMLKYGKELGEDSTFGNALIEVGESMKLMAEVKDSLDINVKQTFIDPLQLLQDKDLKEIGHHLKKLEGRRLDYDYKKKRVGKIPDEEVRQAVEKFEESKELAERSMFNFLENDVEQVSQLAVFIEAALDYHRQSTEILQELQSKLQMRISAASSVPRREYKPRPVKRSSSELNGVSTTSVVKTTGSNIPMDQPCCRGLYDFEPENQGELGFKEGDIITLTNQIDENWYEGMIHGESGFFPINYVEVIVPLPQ
inactive: erlotinib -0.023 | [1] -0.014 | [2] -0.002 | [3] -0.054 | [4] -0.053 | [5] -0.108 | [6] -0.133 | [7] 0.054 | [8] -0.06 | IRAK-1-4 Inhibitor I -0.124

SNUPN (UniProt O95149)
inactive: erlotinib -0.048 | [1] -0.116 | [2] 0.3 | [3] 0.024 | [4] 0.035 | [5] 0.069 | [6] 0.009 | [7] 0.02 | [8] -0.039 | IRAK-1-4 Inhibitor I -0.001

STK36 (UniProt Q9NRP7)
inactive: erlotinib 0.114 | [1] -0.06 | [2] 0.251 | [3] -0.199 | [4] -0.169 | [5] -0.075 | [6] -0.241 | [7] -0.049 | [8] 0.185 | IRAK-1-4 Inhibitor I 0.205

SMAD2 (UniProt Q15796)
Sequence of UniProt Q15796 (Q15796 whole entry, looked up): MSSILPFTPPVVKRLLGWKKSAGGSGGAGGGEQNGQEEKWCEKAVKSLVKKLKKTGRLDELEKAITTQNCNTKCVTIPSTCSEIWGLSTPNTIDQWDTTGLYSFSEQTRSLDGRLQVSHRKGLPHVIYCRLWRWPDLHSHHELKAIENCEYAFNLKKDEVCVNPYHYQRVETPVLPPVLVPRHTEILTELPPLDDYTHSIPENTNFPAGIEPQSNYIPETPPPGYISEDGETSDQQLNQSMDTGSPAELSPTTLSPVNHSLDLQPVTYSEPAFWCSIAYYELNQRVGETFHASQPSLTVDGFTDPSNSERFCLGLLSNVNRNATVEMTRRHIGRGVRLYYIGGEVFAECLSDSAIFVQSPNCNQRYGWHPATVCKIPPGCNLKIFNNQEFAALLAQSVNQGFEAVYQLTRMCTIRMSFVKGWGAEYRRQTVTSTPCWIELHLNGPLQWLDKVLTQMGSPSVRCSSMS
inactive: erlotinib 0.14 | [1] 0.062 | [2] -0.018 | [3] 0.03 | [4] 0.002 | [5] 0.074 | [6] -0.003 | [7] 0.004 | [8] 0.035 | IRAK-1-4 Inhibitor I -0.03

SYF2 (UniProt O95926)
inactive: erlotinib 0 | [1] 0.043 | [2] 0.037 | [3] -0.025 | [4] -0.015 | [5] 0.037 | [6] 0.063 | [7] -0.048 | [8] 0 | IRAK-1-4 Inhibitor I -0.057

SMARCA4 (UniProt P51532)
inactive: erlotinib -0.01 | [1] -0.018 | [2] -0.021 | [3] 0.011 | [4] -0.001 | [5] -0.003 | [6] -0.017 | [7] -0.003 | [8] -0.024 | IRAK-1-4 Inhibitor I -0.025

SNRPD2 (UniProt P62316)
Sequence of UniProt P62316 (P62316 whole entry, looked up): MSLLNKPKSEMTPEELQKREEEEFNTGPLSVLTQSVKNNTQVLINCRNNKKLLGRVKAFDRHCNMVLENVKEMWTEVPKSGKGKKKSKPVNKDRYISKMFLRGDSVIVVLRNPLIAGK
inactive: erlotinib 0.019 | [1] 0.005 | [2] 0.058 | [3] -0.004 | [4] -0.018 | [5] -0.001 | [6] -0.035 | [7] 0.004 | [8] -0.008 | IRAK-1-4 Inhibitor I 0.004
